High-throughput results: PubChem BioAssay, National Center for Advancing Translational Sciences (NCATS)
Only some compounds are listed: those with a hit (about 10% of all), similar ones and a draw of the others.
HPGD block: inhibitors of human 15-hydroxyprostaglandin dehydrogenase (HPGD). purified HPGD, NADH fluorescence kinetic, PGE2 substrate. actives 4.3% (n = 150,000). Potency, µM, for the others: at the highest dose activity change, negative = inhibition, hits mostly inhibitors. AID 894; note: potency is the fitted concentration of half-maximal effect
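NADH formation kinetics: reaction with 30 uM PGE2 and 1 mM NAD+ (final), 20 nM enzyme, Tris-HCl pH 8 with Tween 20, after 15 min compound preincubation at room temperature. Fluorescence change, last versus first of five reads.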
ALOX12 inhib: 12-hLO (ALOX12) enzyme inhibition. purified 12-hLO, xylenol orange hydroperoxide absorbance. Potency, µM (series often up to 57.1 µM), inactives show at the top dose activity change, negative = inhibition, most hits filed as inhibitors. actives 0.12% (n = 150,000); active = well fitted inhibition curve with a large enough effect; inconclusive = small, poorly fitted or top-dose-only effect; note: potency is the fitted concentration of half-maximal effect; nearly all actives have a fitted effect of over 55% in size
Target sequence (P18054 whole entry, looked up): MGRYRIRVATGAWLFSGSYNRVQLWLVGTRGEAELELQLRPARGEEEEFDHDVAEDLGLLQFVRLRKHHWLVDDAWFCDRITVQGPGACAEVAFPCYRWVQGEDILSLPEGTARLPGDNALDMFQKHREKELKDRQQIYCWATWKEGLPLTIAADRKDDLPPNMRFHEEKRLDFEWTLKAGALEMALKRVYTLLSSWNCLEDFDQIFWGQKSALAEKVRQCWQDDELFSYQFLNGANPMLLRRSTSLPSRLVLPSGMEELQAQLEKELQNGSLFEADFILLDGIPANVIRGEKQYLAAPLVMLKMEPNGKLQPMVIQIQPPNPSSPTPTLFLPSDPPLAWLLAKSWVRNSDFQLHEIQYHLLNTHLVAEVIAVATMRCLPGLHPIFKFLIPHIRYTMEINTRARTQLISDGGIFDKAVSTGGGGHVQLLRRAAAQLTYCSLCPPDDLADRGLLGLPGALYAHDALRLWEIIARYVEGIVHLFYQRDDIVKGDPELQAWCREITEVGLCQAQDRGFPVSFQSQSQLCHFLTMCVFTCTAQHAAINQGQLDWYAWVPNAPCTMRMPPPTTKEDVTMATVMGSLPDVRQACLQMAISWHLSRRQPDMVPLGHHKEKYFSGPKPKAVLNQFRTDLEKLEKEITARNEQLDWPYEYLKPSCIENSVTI
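150 nM 12hLO, 25 mM Hepes pH 7.0 + 0.01% Triton X-100; cpd preinc 15 min RT; 40 uM arachidonic acid, 30 min RT; Fe-XO 30 min; A573/A405 ratio as read-out.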
Lamin A splicing: LMNA splicing modulation; HeLa LMNA splicing GFP/RFP minigene ratio, 48 h; Potency, µM (highest dose often 46.1 µM), for inactives: at the highest dose ratio change, negative = inhibition, most hits filed as inhibitors; actives 0.01% (n = 200,000); active = well fitted inhibition curve with a large enough effect in the signal ratio, with a control signal flat, not every such curve was filed as active; inconclusive = small, poorly fitted or top-dose-only effect, or effect the other way, or a change in a side signal; the % refers to the signal ratio; note: potency is the fitted concentration of half-maximal effect
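S3 HeLa stable clones carrying a lamin A-EGFP splicing minigene plus DsRed2 were seeded at 600 cells/well in Opti-MEM with 2% FBS, pin-dosed and incubated 48 h at 37°C. Acumen cytometry (488 nm) gave the GFP/RFP total-intensity ratio.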
ALDH1A1 block: blocks purified human ALDH1A1 activity; P00352; Purified ALDH1A1, NADH fluorescence, propionaldehyde substrate; Potency, µM (titrated, usually from 75.3 µM), for the others: top-dose activity, negative = inhibition, actives largely listed as inhibitors; actives 7.3% (n = 220,000); AID 1030;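 note: potency is the fitted concentration of half-maximal effect; plate controls were no enzyme wells and a reference inhibitor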
PNC assembly inh: perinucleolar compartment assembly inhibition | PC3M PTB-GFP, PNC prevalence imaging, 16 h; active compounds read low | activity change (PNC), negative = inhibition, % at 10 µM | actives 3.1% (n = 140,000);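 active = readout at or below -70, meaning at least 70% loss of cells showing the perinucleolar compartment, a nuclear body marking cancer cells; inconclusive = readout between -30 and a set limit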;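 note: plate controls were DMSO wells for no effect and camptothecin positive control wells for full effect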
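Compounds are pinned in duplicate onto adhered PC3M cells stably expressing GFP-tagged PTB and incubated 16 h at 37 C. Cells are then fixed, nuclei stained with Hoechst, and PNC-positive cells counted.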
The depositor's hits bear a star; ? = inconclusive; / = not tested or not shown; ! = not confirmed by another sample; [ ] = another dose, or the depositor's remark. Unless noted, calls come from the whole dose curve; as a rule, active = well fitted inhibition curve with a large enough effect (not every such curve was filed as active); inconclusive = small, poorly fitted or top-dose-only effect, or another doubt; inactive = no such curve, though single readings can be large or run the other way. Unless noted, % is set by controls: 0 for no effect and ±100 for the full control effect.

SMILES	HPGD block	ALOX12 inhib	Lamin A splicing	ALDH1A1 block	PNC assembly inh
CCOC(=O)Nc1cc(C)ccc1OC	-9%	0%	9%	7%	-8
Cc1nn(C)cc1CNC(=O)c1cccc(F)c1	-4%	8%	11%	13%	-98*
Cc1cccc(-n2c(=O)c3c4c(sc3n3c(C)nnc23)CCCC4)c1	/	/	-1%[46 µM]	/	/
CC#CCN1c2ccccc2[C@]23C[C@@H](C(=O)OC)N(S(=O)(=O)c4ccc(C(F)(F)F)cc4)C2=NC(C(=O)OC)=C(C(=O)OC)[C@H]13	2%	2%[11.4 µM]	?	2%[13.5 µM]	/
O=C(c1cnn(C(=O)c2cccc(S(=O)(=O)N3CCOCC3)c2)c1)c1ccccc1O	/	/	/	3.5µM*	/
COc1ccc(NC2CCN(C3CC(=O)N(c4ccc(F)c(Cl)c4)C3=O)CC2)cc1 (stereo unspecified)	?	-12%	-3%	1.1µM*	-20
CC(C(=O)NC1CCCC1)N(C(=O)c1snc(C(N)=O)c1N)c1ccc2c(c1)OCCO2 (stereo unspecified)	-20%	-8%	5%	13µM*	31
CCOC(=O)C12CC1/C(=N\O)c1ccccc1O2 (stereo unspecified)	/	/	/	-5%	/
CCn1c2ccccc2c2nnc(SCC(=O)NC3CCS(=O)(=O)C3)nc21 (stereo unspecified)	32µM*	-1%	-2%	-3%	?
O=C(c1ccc(-c2cccc(Cl)c2Cl)o1)N1CCOCC1	/	/	6%[46 µM]	?	/
CCOc1ccc(NC(=O)Cc2ccccc2)cc1	13µM*	0%	11%	2%	21
CCNS(=O)(=O)c1ccc(NC(=O)Nc2ccccc2OC)cc1	/	/	?	25%	/
CCOc1ccc(C(=O)NCCc2csc(-c3ccc(C(F)(F)F)cc3)n2)cc1OCC	/	/	-3%[46 µM]	/	/
CC(C)(CO)[C@H](O)C(=O)NCCCO	-8%	-3%[25.6 µM]	-12%	14%[20.9 µM]	/
N#Cc1c(NC(=O)CSc2ncn[nH]2)sc2c1CCCCC2	-7%	-3%	?	?	-117*
Cc1ccc(NC(=O)COC(=O)/C=C/c2cccs2)cc1	28µM*	-4%	-7%	11%	?
COc1ccc(-n2nnc3c(SCC(=O)Nc4ccc5c(c4)OCCO5)ncnc32)cc1	-18%	-3%	-6%	?	-83*
CCOCCc1nn2c(=O)cc(COC(=O)C(CC)c3ccccc3)nc2s1 (stereo unspecified)	/	/	9%[46 µM]	/	/
CC(C)CCN1CCNC(=O)C1CC(=O)Nc1ccc(F)cc1 (stereo unspecified)	-14%	-5%	13%	18µM*	27
O=c1ccc2c(o1)/C(=C/C=C(Cl)Cl)CCC2	-22%	-6%	?	7.1µM*	-21
CC1=NN(c2ccc(Cl)cc2)C(=O)C1C(c1ccccc1O)c1c(C)[nH]n(-c2ccc(Cl)cc2)c1=O (stereo unspecified)	7.9µM*	?	?	7.5µM*	-22
Cc1sc2nc(SCC(=O)NCc3ccco3)n(-c3ccccc3)c(=O)c2c1C	-30%	1%	8%	-6%	-84*
O=C(c1cnn(C(=O)COc2ccccc2F)c1)c1cc(F)ccc1O	/	/	/	0.4µM*	/
CN(C)c1ccc(CNC2CC(C)(C)NC(C)(C)C2)cc1	-10%	6%	1%	?	51
Cc1cccc(NC(=O)c2cc(-c3ccco3)nc3ccccc23)n1	?	-23%	-8%	?	-3
SMILES	HPGD block	ALOX12 inhib	Lamin A splicing	ALDH1A1 block	PNC assembly inh
CCOc1ccc(NC(=O)C2CC=CCC2C(=O)O)cc1 (stereo unspecified)	-14%	0%	7%	-1%	-15
O=C(COC(=O)[C@H](Cc1ccccc1)NC(=O)c1ccco1)NC(c1ccccc1)c1ccccc1	-5%	-2%	12%	1%	?
CSCCC(N)C(=O)NC(CC(C)C)C(=O)NC(Cc1ccccc1)C(=O)O (stereo unspecified)	-10%	0%	10%	-7%	/
Cc1ccc(NC(=S)/C(=C(\[O-])c2ccc(F)cc2)[n+]2ccccc2)cc1	/	/	1%[9.22 µM]	10µM*	/
Cc1[nH]c2ccccc2c1C(=O)CN1CCCCC1C (stereo unspecified)	-19%	-20%	-2%	20µM*	-96*
Cc1ccc(C(=O)Nc2nnc(SCc3cc(=O)c4c(C)ccc(C)c4[nH]3)s2)cc1	/	/	2%[46 µM]	/	/
O=C(CCNS(=O)(=O)c1cccc2nsnc12)NC1CCCc2ccccc21 (stereo unspecified)	-7%	1%	-5%	?	28
Cc1cc(C)cc(N(C)S(=O)(=O)c2nnc(NC(=O)COc3ccc(C)c(C)c3)s2)c1	/	/	-23%[46 µM]	/	/
O=C(NCc1ccc(F)cc1Cl)c1cc(=O)[nH]c2ccc(S(=O)(=O)N3CCCCC3)cc12	/	/	6%[46 µM]	/	/
CC(C)(C)c1ccc(-c2nnc3sc(-c4ccncc4)nn23)cc1	?	-1%	8%	13µM*	14
CCn1nnnc1-c1ccc(OC)c(S(=O)(=O)Nc2ccc(OC)cc2)c1	-16%	0%	-2%	0.11µM*	-3
Cc1nc2ccc(NC(=O)Nc3ccnc4cccnc34)cc2o1	-1%	-4%	/	?	/
C=C(C)C1CCC(C)=C1CC(C)(C)/C=N\n1cnnc1 (stereo unspecified)	-14%	-2%	?	22µM*	-20
O=C(Cn1c(=O)[nH]c2ccsc2c1=O)NC1CCCCCC1	-9%	-2%	3%	3%	-100*
CCN(CC)c1ccc(/C=N/NC(=O)c2cnccn2)cc1	/	/	/	22µM*	/
O=C(COC(=O)C1CC2C=CC1C2)Nc1ccccc1F (stereo unspecified)	/	/	/	13µM*	/
CCCC(=O)NC(=S)Nc1sc2c(c1C(N)=O)CCC2	25µM*	-1%	12%	8.9µM*	-11
CC(C)c1cc(Br)ccc1OCCN1C(=O)NC(C)(C)C1=O	/	/	/	-18%	/
O=c1c(O)c(-c2ccc(O)cc2)oc2cc(O)cc(O)c12	28µM*!	-8%	?	-6%[20.9 µM]	/
O=[N+]([O-])c1ccc(NC(=S)NCCc2ccccc2)cc1	-10%	-3%	?	?	-23
